Pf apPOL inh = Pf-apPOL inhibitors, biochemical, fluorescence; inhibition, % at 10 µM; AID 1794808, 2022; Recombinant Pf-apPOL, molecular beacon fluorescence, 1.5 h; hit rate 0.25% among 210,000
mHTT CaM bind = mutant huntingtin-calmodulin interaction inhibitors – biochemical, AlphaScreen, primary screen. P42858. AlphaScreen His-mHTT/GST-CaM binding, luminescence. inhibition, % at 15 µM. hit rate 3.6% among 190,000
Target sequence (P42858 whole entry, looked up, change not shown): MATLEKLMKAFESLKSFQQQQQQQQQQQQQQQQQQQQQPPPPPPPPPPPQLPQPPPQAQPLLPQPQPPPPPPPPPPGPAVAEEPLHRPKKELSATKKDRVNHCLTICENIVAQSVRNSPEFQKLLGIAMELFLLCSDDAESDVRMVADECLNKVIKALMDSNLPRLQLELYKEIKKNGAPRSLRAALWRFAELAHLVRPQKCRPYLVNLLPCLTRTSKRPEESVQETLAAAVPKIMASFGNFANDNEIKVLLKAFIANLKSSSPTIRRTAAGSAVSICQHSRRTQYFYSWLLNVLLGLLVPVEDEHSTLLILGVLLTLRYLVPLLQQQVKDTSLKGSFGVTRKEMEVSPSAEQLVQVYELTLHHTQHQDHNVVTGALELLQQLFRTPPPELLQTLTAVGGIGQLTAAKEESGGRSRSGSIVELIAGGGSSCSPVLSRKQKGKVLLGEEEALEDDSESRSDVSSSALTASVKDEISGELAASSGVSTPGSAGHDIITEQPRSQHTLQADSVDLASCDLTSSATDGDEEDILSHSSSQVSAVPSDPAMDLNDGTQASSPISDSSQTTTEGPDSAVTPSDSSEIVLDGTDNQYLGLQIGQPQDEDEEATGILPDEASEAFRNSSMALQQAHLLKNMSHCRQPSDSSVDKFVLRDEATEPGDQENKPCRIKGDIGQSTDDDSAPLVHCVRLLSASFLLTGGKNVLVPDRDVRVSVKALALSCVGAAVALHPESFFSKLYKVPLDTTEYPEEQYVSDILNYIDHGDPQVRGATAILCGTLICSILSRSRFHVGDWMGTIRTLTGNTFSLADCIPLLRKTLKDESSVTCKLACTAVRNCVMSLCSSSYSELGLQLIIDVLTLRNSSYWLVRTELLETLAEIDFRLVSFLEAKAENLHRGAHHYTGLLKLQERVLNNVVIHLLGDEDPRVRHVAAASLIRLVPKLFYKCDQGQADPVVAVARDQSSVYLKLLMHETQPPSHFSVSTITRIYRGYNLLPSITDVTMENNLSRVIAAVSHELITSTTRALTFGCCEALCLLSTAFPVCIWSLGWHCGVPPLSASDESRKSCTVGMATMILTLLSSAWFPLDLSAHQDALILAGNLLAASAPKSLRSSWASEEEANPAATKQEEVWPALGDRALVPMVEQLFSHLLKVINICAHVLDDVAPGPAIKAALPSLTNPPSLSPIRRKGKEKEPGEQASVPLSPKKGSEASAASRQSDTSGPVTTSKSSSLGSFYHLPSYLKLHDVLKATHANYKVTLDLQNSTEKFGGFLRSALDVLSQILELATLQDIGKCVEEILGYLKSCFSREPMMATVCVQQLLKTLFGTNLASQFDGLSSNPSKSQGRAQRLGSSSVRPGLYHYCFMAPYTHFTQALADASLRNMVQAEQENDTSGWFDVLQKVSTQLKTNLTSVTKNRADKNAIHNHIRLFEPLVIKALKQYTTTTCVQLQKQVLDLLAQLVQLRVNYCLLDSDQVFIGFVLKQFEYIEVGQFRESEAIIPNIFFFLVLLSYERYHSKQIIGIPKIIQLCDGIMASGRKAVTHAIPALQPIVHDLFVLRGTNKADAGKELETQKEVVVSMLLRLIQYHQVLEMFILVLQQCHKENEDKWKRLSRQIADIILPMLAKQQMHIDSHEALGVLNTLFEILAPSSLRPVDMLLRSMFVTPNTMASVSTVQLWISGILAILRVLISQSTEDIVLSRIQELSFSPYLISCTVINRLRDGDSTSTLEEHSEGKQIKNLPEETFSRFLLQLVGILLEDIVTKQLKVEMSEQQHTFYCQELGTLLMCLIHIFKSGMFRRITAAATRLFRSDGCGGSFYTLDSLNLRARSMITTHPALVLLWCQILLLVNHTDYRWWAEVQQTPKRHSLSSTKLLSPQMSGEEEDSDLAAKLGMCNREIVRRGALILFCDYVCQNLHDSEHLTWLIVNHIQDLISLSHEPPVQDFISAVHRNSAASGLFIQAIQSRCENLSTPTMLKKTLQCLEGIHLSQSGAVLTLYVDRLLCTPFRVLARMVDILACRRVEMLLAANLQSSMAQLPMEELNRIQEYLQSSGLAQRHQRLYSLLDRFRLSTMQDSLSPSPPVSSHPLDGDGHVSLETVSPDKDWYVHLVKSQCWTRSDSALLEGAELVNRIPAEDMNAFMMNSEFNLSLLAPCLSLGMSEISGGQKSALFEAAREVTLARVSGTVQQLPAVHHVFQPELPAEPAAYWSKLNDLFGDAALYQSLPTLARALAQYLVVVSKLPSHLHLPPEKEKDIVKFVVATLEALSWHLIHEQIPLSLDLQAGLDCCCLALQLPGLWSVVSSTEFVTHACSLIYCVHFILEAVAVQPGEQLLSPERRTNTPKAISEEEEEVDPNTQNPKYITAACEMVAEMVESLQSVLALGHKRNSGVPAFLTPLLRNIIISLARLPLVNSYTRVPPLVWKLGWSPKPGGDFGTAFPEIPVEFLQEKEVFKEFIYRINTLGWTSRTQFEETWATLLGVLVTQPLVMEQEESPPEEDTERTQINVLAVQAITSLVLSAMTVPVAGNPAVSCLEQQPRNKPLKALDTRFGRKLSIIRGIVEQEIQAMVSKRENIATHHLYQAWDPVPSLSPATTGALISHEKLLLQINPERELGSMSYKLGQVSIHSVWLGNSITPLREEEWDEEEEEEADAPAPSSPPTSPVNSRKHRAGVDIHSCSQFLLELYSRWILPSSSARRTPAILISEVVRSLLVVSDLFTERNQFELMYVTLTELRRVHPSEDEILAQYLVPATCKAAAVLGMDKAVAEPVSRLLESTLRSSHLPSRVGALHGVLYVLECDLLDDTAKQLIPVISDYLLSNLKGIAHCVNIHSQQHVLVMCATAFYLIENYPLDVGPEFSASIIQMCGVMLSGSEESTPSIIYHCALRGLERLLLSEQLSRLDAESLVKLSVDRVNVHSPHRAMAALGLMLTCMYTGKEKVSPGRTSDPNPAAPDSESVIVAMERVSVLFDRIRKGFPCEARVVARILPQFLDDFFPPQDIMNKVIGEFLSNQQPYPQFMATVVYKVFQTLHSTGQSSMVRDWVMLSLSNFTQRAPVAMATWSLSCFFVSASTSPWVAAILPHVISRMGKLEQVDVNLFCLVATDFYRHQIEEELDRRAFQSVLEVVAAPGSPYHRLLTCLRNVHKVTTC
Hits are given with their value; – = inactive; · = no result given; ! = not active in a repeat. This is one part of a sample in which hits are shown more often than they occur. No stated cut-off is given here; in the data, active means inhibition above about 50%; inactive means the rest.

SMILES	Pf apPOL inh	mHTT CaM bind
COC(CNC(=O)c1cnn2c(C)c(Cc3ccccc3)c(C)nc12)OC	–	–
Cc1ccc(Cl)cc1NC(=O)C1CC(=O)N(c2cccc([N+](=O)[O-])c2)C1 (stereo unspecified)	–	54
CC(=O)Nc1ccc(N=C2NC(=O)C(=Cc3ccc(C)o3)S2)cc1	–	–
COc1ccc(Cl)cc1NC(=O)CSc1ccc2nnc(-c3cccs3)n2n1	–	–
Cc1cc2[nH]c(C(=O)NC3CC3)c(CN3CCCC3)c2s1	–	–
CCOc1cc(/C=C2\SC(=Nc3ccccc3)NC2=O)cc(Br)c1O	–	86
CC(=O)N1CCc2sc(S(=O)(=O)N3CCN(c4ccccc4)CC3)cc2C1	–	–
CNCC(O)Cn1c2ccccc2c2ccccc21 (stereo unspecified)	–	–
O=C1CC(C(=O)N2CCCC2)CN1Cc1ccccc1F (stereo unspecified)	–	–
Cc1cc(C)cc(NC(=O)c2cc3n(n2)CCCN(Cc2ccccc2)C3=O)c1	–	–
O=C1CCC(=O)N1c1ccc(NC2CCCc3ccccc32)c([N+](=O)[O-])c1 (stereo unspecified)	–	66
CCOc1cccc2cc(C(=O)Nc3ccc(F)cc3)c(=Nc3ccc(C(=O)O)cc3)oc12	–	–
Cc1ccccc1CNC(=O)c1ccccc1Cl	–	–
CCOC(=O)Oc1ccc2c(c1)C(C)=CC(C)(C)N2	–	–
COCC(=O)N1CC2CN(S(=O)(=O)c3ccc(C)cc3)CC(C1)O2	–	–
N=c1c(C(=O)NCc2cccnc2)cc2c(=O)n3ccccc3nc2n1Cc1ccco1	–	–
Cc1n[nH]c(C)c1Sc1ccccc1N=Cc1ccc(C(=O)O)cc1	–	–
COc1ccc(NC(=O)CN2C(=O)C(c3ccccc3)=NC23CCC(C)CC3)cc1Cl (stereo unspecified)	–	–
COc1ccccc1C1CC(c2ccc(Cl)c(Cl)c2)Nc2nc(N)nn21 (stereo unspecified)	–	99
CCN1CCCc2cc(CCNC(=O)Nc3ccc(OC)c(OC)c3)ccc21	–	86
c1ccc(CNc2nc(C3CC3)nc3c2CCC3)nc1	–	–
CCCSc1nnc2c(n1)OC(c1cc3c(cc1[N+](=O)[O-])OCO3)Nc1ccccc1-2 (stereo unspecified)	–	–
O=C(NC1CC1)c1ccccc1OCC1CCN(C(=O)C2COc3ccccc3O2)CC1 (stereo unspecified)	–	–
O=C(Cc1csc(NC(=O)c2ccc(=O)[nH]c2)n1)NCCc1c[nH]c2ccccc12	–	–
CC(C)N1C(=O)C(CC(=O)NCc2ccccc2)SC1=Nc1ccccc1 (stereo unspecified)	–	–
SMILES	Pf apPOL inh	mHTT CaM bind
O=C(Nc1ccc2c(c1)OCCO2)c1cn(-c2ccc(F)cc2F)c(=O)c2ccccc12	–	–
O=C(NCCCc1ccccc1)C1CCCN(C(=O)c2ccccc2F)C1 (stereo unspecified)	–	–
CCCCN(CCCC)S(=O)(=O)c1ccc(C(=O)Nc2nc(-c3ccccn3)cs2)cc1	–	–
Cc1ccc2nc(C(=O)NCc3ccc(N(C)C)cc3)cn2c1	–	–
OC(CNCCOc1ccccc1)Cn1c2ccccc2c2ccccc21 (stereo unspecified)	·	85
COCC1CCN(C(=O)c2ccnc(N3CCNC(c4ccccc4)C3)c2)CC1 (stereo unspecified)	–	–
COc1ccc(C2=NN(CCc3ccccn3)C(=O)C2)cc1	–	87
Cc1ccccc1C(=O)Nc1cccc(N=Cc2cc([N+](=O)[O-])cc([N+](=O)[O-])c2O)c1	–	–
O=C(O)CN1C(=O)C(=O)C(=C(O)c2ccc(Cl)cc2)C1c1ccccc1[N+](=O)[O-] (stereo unspecified)	–	–
Cc1ccc(C)c(NC(=O)CN2CCC3(CC2)N=C(c2ccccc2)C(=O)N3)c1	–	–
COc1cccc(C(CC(=O)N2CCCC2)c2c[nH]c3ccccc23)c1 (stereo unspecified)	–	–
COc1ccc(NC(=O)COc2ccccc2)c2ccccc12	74	–
COCCn1cc2c3c(cccc31)CN(C(=O)c1cc(F)cc(F)c1)CC2	–	–
CCN(CC)c1ccc(Nc2nc(-c3ccccn3)cs2)cc1	–	100
CCOc1cccc(CNc2ccc(F)c(Cl)c2)c1O	–	62.6
Cc1ccc(NC(=O)N2CCC3(CC2)Nc2cc(F)ccc2-n2cccc23)cc1C	–	54
CC(=O)Nc1ccc(SCCN2CCN(CCc3ccccc3)CCC2=O)cc1	–	–
Cc1nc2c(C(=O)NCc3ccc(F)cc3)cnn2c(C)c1Cc1ccc(F)cc1	–	51
COc1ccc(-c2cc3nc(C)cc(Nc4ccc(C(N)=O)cc4)n3n2)cc1OC	–	–
O=C1NC(=Nc2ccc(F)cc2)S/C1=C/c1ccco1	–	68
COc1cc(OC)c(OC)cc1C=C1Oc2c(ccc3c2CN(CCN2CCOCC2)CO3)C1=O	–	–
O=C(CN1C(=O)/C(=C/c2ccccc2F)Sc2ccccc21)N1CCN(C2CCCCC2)CC1	–	75.0
COc1ccc(CNS(=O)(=O)c2ccc3nc(-c4ccccc4)[nH]c3c2)cc1	–	–
CC1=NN(c2nc(-c3ccccc3)cs2)C(=O)/C1=C/c1ccco1	–	76.0
Cc1cccc(NC(=O)C2CC(=O)N(CCc3c[nH]c4ccc(F)cc34)C2)c1 (stereo unspecified)	–	–
SMILES	Pf apPOL inh	mHTT CaM bind
O=C1c2ccccc2C(=O)c2c1ccc(C(=O)N1CCC3(CC1)OCCO3)c2NCCO	–	–
CCCc1[nH]nc(-c2ccc(C(F)(F)F)cc2)c1NC(=O)CC	–	–
CN(Cc1ccco1)S(=O)(=O)c1ccc2[nH]c3c(c2c1)CCCCC3	–	78
COc1cc([N+](=O)[O-])cc(C=Nc2cccc(Cl)c2Cl)c1O	–	–
Cc1ccnc(NC(c2cccc([N+](=O)[O-])c2)c2ccc3cccnc3c2O)c1 (stereo unspecified)	–	100.0
COc1ccc(NC(C)=O)cc1NC(=O)c1sc2nc(-c3ccccc3)cn2c1C	–	52
CCCn1cc2c3c(cccc31)CN(C(=O)c1ccccc1OC)CC2	–	58.2
CCOCCCNC(=O)C1CCN(c2nccnc2Oc2ccccc2C)CC1	–	–
CS(=O)(=O)N1CCCc2cc(S(=O)(=O)N3CCCC3)ccc21	·	–
O=C1NC(=O)/C(=C/c2cccc(Cl)c2Cl)S1	–	–
CC(=O)n1cc(/C=C2\C(=O)NN(c3ccccc3)C2=O)c(-c2ccc(F)cc2)n1	–	54
O=C(NCc1ccccc1Cl)c1ccc2c(c1)NC(=O)C(N1CCCC1)S2 (stereo unspecified)	–	–
O=C(Nc1nnc2ccccn12)c1ccc(F)cc1	–	–
Cc1cccc(OCC(=O)N2CCc3c(c(-c4nc(-c5ccccc5F)no4)nn3C)C2)c1	–	–

Screening results deposited in PubChem BioAssay by University of Kansas High Throughput Screening Laboratory.
